# According to the supplement of paper PMC8728848:
# The entries come from a sample that favours the strongest signals as a whole.
# B1: B936 (Bifidobacterium sp) (protein)
# chain: MKNWKKAIALVASAAALVSVAACGPSNAGGSSDSGKKTVGFVAVGPEGGFRTANEKDIQKAFEDAGFDLTYSPTQNNDQQKQIQAFNKFVNDEVDAIILSSTEDSGWDDSLKKAAEAEIPVFTVDRNVDVKDAEAKKAIVAHIGPSNVWCGEQAAEFVNKNFPDGANGFILEGPAGLSVVKDRGTGWGNKVASNVKVLESQSANWSTDEAKTVTAGLLDKYKSDNPQFIFAQNDEMGLGAAQAVDAAGLKGKVKIITIDGTKNALQALVDGDLSYVIEYNPIFGKETAQAVKDYLDGKTVEKDIEIESKTFDAASAKEALDNNTRAY
# Assays:
# Experiment in all cases: glycan array binding signal (z-score within array); higher = stronger binding
# Details in all cases: glycan notation: IUPAC condensed, linker removed
# [1] = target: Fuc(a1-2)Gal(b1-4)GlcNAc(b1-3)[Fuc(a1-3)[Gal(b1-4)]GlcNAc(b1-6)]Gal(b1-4)Glc
# Procedure, shortened: (§1)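 Glycan array binding is given as a within-array Z-score, which can be read as non-binding when negative. The arrays, 3228 of them, came from the Consortium for Functional Glycomics database and were retained only where the protein sequence was available. Z-scores were averaged across arrays of the same protein sequence at different concentrations or buffers and across linkers.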
# [2] = target: Fuc(a1-2)Gal(b1-4)[Fuc(a1-3)]GlcNAc(b1-2)[Fuc(a1-2)Gal(b1-4)[Fuc(a1-3)]GlcNAc(b1-4)]Man(a1-3)[Fuc(a1-2)Gal(b1-4)[Fuc(a1-3)]GlcNAc(b1-2)Man(a1-6)]Man(b1-4)GlcNAc(b1-4)GlcNAc
# Procedure, shortened: as §1
# [3] = target: Fuc(a1-2)[Gal(a1-3)]Gal(b1-4)GlcNAc(b1-3)[Fuc(a1-2)[Gal(a1-3)]Gal(b1-4)GlcNAc(b1-6)]GalNAc
# Procedure, shortened: as §1
# [4] = target: Fuc(a1-2)[Gal(a1-3)]Gal(b1-4)[Fuc(a1-3)]GlcNAc(b1-3)GalNAc
# Procedure, shortened: as §1
# [5] = target: Fuc(a1-2)[GalNAc(a1-3)]Gal(b1-3)GlcNAc(b1-6)GalNAc
# Procedure, shortened: as §1
# [6] = target: Fuc(a1-2)[GalNAc(a1-3)]Gal(b1-4)[Fuc(a1-3)]GlcNAc(b1-3)GalNAc
# Procedure, shortened: as §1
# [7] = target: Fuc(a1-3)[Gal(b1-4)]GlcNAc(b1-2)Man(a1-3)[Fuc(a1-3)[Gal(b1-4)]GlcNAc(b1-2)Man(a1-6)]Man(b1-4)GlcNAc(b1-4)[Fuc(a1-6)]GlcNAc
# Procedure, shortened: as §1
# [8] = target: Fuc(a1-3)[Gal(b1-4)]GlcNAc(b1-3)Gal(b1-4)[Fuc(a1-3)]GlcNAc
# Procedure, shortened: as §1
# [9] = target: Fuc(a1-3)[Gal(b1-4)]GlcNAc(b1-6)[Gal(b1-3)GlcNAc(b1-3)]Gal(b1-4)Glc
# Procedure, shortened: as §1
# [10] = target: Fuc(a1-3)[Gal3S(b1-4)]GlcNAc6S
# Procedure, shortened: as §1
# [11] = target: Fuc(a1-3)[GalNAc(b1-4)]GlcNAc6S
# Procedure, shortened: as §1
# [12] = target: Gal(a1-3)Gal(b1-3)GlcNAc(b1-2)Man(a1-3)[Gal(a1-3)Gal(b1-3)GlcNAc(b1-2)Man(a1-6)]Man(b1-4)GlcNAc(b1-4)GlcNAc
# Procedure, shortened: as §1
# [13] = target: Gal(a1-3)Gal(b1-3)[Fuc(a1-4)]GlcNAc(b1-2)Man(a1-3)[Gal(a1-3)Gal(b1-3)[Fuc(a1-4)]GlcNAc(b1-2)Man(a1-6)]Man(b1-4)GlcNAc(b1-4)GlcNAc
# Procedure, shortened: as §1
# Gal(a1-3)Gal(b1-4)GlcNAc = target: Gal(a1-3)Gal(b1-4)GlcNAc
# Procedure, shortened: as §1
# [14] = target: Gal(a1-4)Gal(b1-4)GlcNAc(b1-2)Man(a1-3)[Gal(a1-4)Gal(b1-4)GlcNAc(b1-2)Man(a1-6)]Man(b1-4)GlcNAc(b1-4)GlcNAc
# Procedure, shortened: as §1
# Gal(b1-3)Gal(b1-4)GlcNAc = target: Gal(b1-3)Gal(b1-4)GlcNAc
# Procedure, shortened: as §1
# Gal(b1-3)GalNAc = target: Gal(b1-3)GalNAc
# Procedure, shortened: as §1
# [15] = target: Gal(b1-3)GlcNAc(b1-3)Gal(b1-4)Glc
# Procedure, shortened: as §1
# [16] = target: Gal(b1-3)GlcNAc(b1-3)Gal(b1-4)GlcNAc
# Procedure, shortened: as §1
# [17] = target: Gal(b1-3)[Fuc(a1-4)]GlcNAc(b1-2)Man
# Procedure, shortened: as §1
# [18] = target: Gal(b1-3)[Fuc(a1-4)]GlcNAc(b1-3)Gal(b1-3)[Fuc(a1-4)]GlcNAc
# Procedure, shortened: as §1
# [19] = target: Gal(b1-3)[Fuc(a1-4)]GlcNAc(b1-6)GalNAc
# Procedure, shortened: as §1
# [20] = target: Gal(b1-4)GlcNAc(b1-2)[Gal(b1-4)GlcNAc(b1-4)]Man(a1-3)[Gal(b1-4)GlcNAc(b1-2)Man(a1-6)]Man(b1-4)GlcNAc(b1-4)GlcNAc
# Procedure, shortened: as §1
# [21] = target: Gal(b1-4)GlcNAc(b1-2)[Gal(b1-4)GlcNAc(b1-6)]Man(a1-6)[GlcNAc(b1-4)][Gal(b1-4)GlcNAc(b1-2)Man(a1-3)]Man(b1-4)GlcNAc(b1-4)GlcNAc
# Procedure, shortened: as §1
# [22] = target: Gal(b1-4)GlcNAc(b1-3)Gal(b1-4)Glc
# Procedure, shortened: as §1
# [23] = target: Gal(b1-4)GlcNAc(b1-6)[Gal(b1-3)]GalNAc
# Procedure, shortened: as §1
# Gal3S(b1-3)GlcNAc = target: Gal3S(b1-3)GlcNAc
# Procedure, shortened: as §1
# Gal6S(b1-4)GlcNAc6S = target: Gal6S(b1-4)GlcNAc6S
# Procedure, shortened: as §1
# [24] = target: GalNAc(b1-4)GlcNAc(b1-2)Man(a1-3)[GalNAc(b1-4)GlcNAc(b1-2)Man(a1-6)]Man(b1-4)GlcNAc(b1-4)GlcNAc
# Procedure, shortened: as §1
# GlcA(b1-3)Gal = target: GlcA(b1-3)Gal
# Procedure, shortened: as §1
# [25] = target: GlcNAc(a1-3)Gal(b1-4)GlcNAc
# Procedure, shortened: as §1
# [26] = target: GlcNAc(b1-3)Gal(b1-4)GlcNAc(b1-3)Gal(b1-4)GlcNAc(b1-2)Man(a1-3)[GlcNAc(b1-3)Gal(b1-4)GlcNAc(b1-3)Gal(b1-4)GlcNAc(b1-2)Man(a1-6)]Man(b1-4)GlcNAc(b1-4)GlcNAc
# Procedure, shortened: as §1
# [27] = target: GlcNAc(b1-3)Gal(b1-4)GlcNAc(b1-3)Gal(b1-4)GlcNAc(b1-3)Gal(b1-4)GlcNAc(b1-3)Gal(b1-4)GlcNAc(b1-2)Man(a1-3)[GlcNAc(b1-3)Gal(b1-4)GlcNAc(b1-3)Gal(b1-4)GlcNAc(b1-3)Gal(b1-4)GlcNAc(b1-3)Gal(b1-4)GlcNAc(b1-2)Man(a1-6)]Man(b1-4)GlcNAc(b1-4)GlcNAc
# Procedure, shortened: as §1
# [28] = target: GlcNAc(b1-3)Gal(b1-4)GlcNAc(b1-3)GalNAc
# Procedure, shortened: as §1
# [29] = target: GlcNAc(b1-6)Gal(b1-4)GlcNAc
# Procedure, shortened: as §1
# Man(a1-3)[Man(a1-6)]Man = target: Man(a1-3)[Man(a1-6)]Man
# Procedure, shortened: as §1
# [30] = target: Neu5Ac(a2-3)Gal(b1-3)GlcNAc(b1-2)Man
# Procedure, shortened: as §1
# [31] = target: Neu5Ac(a2-3)Gal(b1-3)[Fuc(a1-4)]GlcNAc(b1-3)Gal(b1-4)[Fuc(a1-3)]GlcNAc
# Procedure, shortened: as §1
# [32] = target: Neu5Ac(a2-3)Gal(b1-4)GlcNAc(b1-2)[Neu5Ac(a2-3)Gal(b1-4)GlcNAc(b1-4)]Man(a1-3)[GlcNAc(b1-4)][Neu5Ac(a2-3)Gal(b1-4)GlcNAc(b1-2)[Neu5Ac(a2-3)Gal(b1-4)GlcNAc(b1-6)]Man(a1-6)]Man(b1-4)GlcNAc(b1-4)GlcNAc
# Procedure, shortened: as §1
# [33] = target: Neu5Ac(a2-3)Gal(b1-4)GlcNAc(b1-2)[Neu5Ac(a2-3)Gal(b1-4)GlcNAc(b1-4)]Man(a1-3)[GlcNAc(b1-4)][Neu5Ac(a2-3)Gal(b1-4)GlcNAc(b1-4)Man(a1-6)]Man(b1-4)GlcNAc(b1-4)GlcNAc
# Procedure, shortened: as §1
# [34] = target: Neu5Ac(a2-6)Gal(b1-4)GlcNAc(b1-2)Man(a1-6)Man(b1-4)GlcNAc(b1-4)GlcNAc
# Procedure, shortened: as §1
# [35] = target: Neu5Ac(a2-6)Gal(b1-4)GlcNAc(b1-2)Man(a1-6)[Gal(b1-4)GlcNAc(b1-2)Man(a1-3)]Man(b1-4)GlcNAc(b1-4)GlcNAc
# Procedure, shortened: as §1
# [36] = target: Neu5Ac(a2-6)Gal(b1-4)GlcNAc(b1-3)GalNAc
# Procedure, shortened: as §1
# [37] = target: Neu5Ac(a2-8)Neu5Ac(a2-3)[GalNAc(b1-4)]Gal(b1-4)Glc
# Procedure, shortened: as §1
# [38] = target: Neu5Ac9Ac(a2-3)Gal(b1-3)GlcNAc
# Procedure, shortened: as §1
# [39] = target: Neu5Gc(a2-3)Gal(b1-3)[Fuc(a1-4)]GlcNAc
# Procedure, shortened: as §1
# [40] = target: Neu5Gc(a2-3)Gal(b1-4)[Fuc(a1-3)]GlcNAc
# Procedure, shortened: as §1
binder,measurement,setting,value
B1,glycan array binding signal (z-score),[1],-0.124
same,glycan array binding signal (z-score),[2],0.564
same,glycan array binding signal (z-score),[3],-0.277
same,glycan array binding signal (z-score),[4],-0.217
same,glycan array binding signal (z-score),[5],0.424
same,glycan array binding signal (z-score),[6],-0.006
same,glycan array binding signal (z-score),[7],0.198
same,glycan array binding signal (z-score),[8],-0.555
same,glycan array binding signal (z-score),[9],-0.786
same,glycan array binding signal (z-score),[10],0.399
same,glycan array binding signal (z-score),[11],-0.367
same,glycan array binding signal (z-score),[12],2.85
same,glycan array binding signal (z-score),[13],2.05
same,glycan array binding signal (z-score),Gal(a1-3)Gal(b1-4)GlcNAc,-0.375
same,glycan array binding signal (z-score),[14],2.19
same,glycan array binding signal (z-score),Gal(b1-3)Gal(b1-4)GlcNAc,11.1
same,glycan array binding signal (z-score),Gal(b1-3)GalNAc,4.57
same,glycan array binding signal (z-score),[15],1.71
same,glycan array binding signal (z-score),[16],4.33
same,glycan array binding signal (z-score),[17],1.8
same,glycan array binding signal (z-score),[18],-0.183
same,glycan array binding signal (z-score),[19],1.04
same,glycan array binding signal (z-score),[20],-0.689
same,glycan array binding signal (z-score),[21],-0.558
same,glycan array binding signal (z-score),[22],3.24
same,glycan array binding signal (z-score),[23],0.173
same,glycan array binding signal (z-score),Gal3S(b1-3)GlcNAc,0.121
same,glycan array binding signal (z-score),Gal6S(b1-4)GlcNAc6S,0.127
same,glycan array binding signal (z-score),[24],3.25
same,glycan array binding signal (z-score),GlcA(b1-3)Gal,-0.516
same,glycan array binding signal (z-score),[25],0.799
same,glycan array binding signal (z-score),[26],0.824
same,glycan array binding signal (z-score),[27],-0.371
same,glycan array binding signal (z-score),[28],-0.806
same,glycan array binding signal (z-score),[29],-0.106
same,glycan array binding signal (z-score),Man(a1-3)[Man(a1-6)]Man,-0.318
same,glycan array binding signal (z-score),[30],0.307
same,glycan array binding signal (z-score),[31],0.193
same,glycan array binding signal (z-score),[32],-0.471
same,glycan array binding signal (z-score),[33],0.275
same,glycan array binding signal (z-score),[34],0.197
same,glycan array binding signal (z-score),[35],-0.37
same,glycan array binding signal (z-score),[36],2.06
same,glycan array binding signal (z-score),[37],-0.488
same,glycan array binding signal (z-score),[38],-0.521
same,glycan array binding signal (z-score),[39],0.081
same,glycan array binding signal (z-score),[40],-0.593
